Where “and” joins values, the source holds several entries; their conditions need not be identical. Equal values may be shown once. Compounds without any hit were thinned out: in the full panel of roughly 83,000, 20% have a hit.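 Plates (96-well) were seeded with cells, treated with compound at one concentration, and incubated for 48 hours before percent growth was determined.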 Calls of active or inactive are those of the source.
These compounds were tested on SK-MEL-2 melanoma (assay: NCI-60 one-dose screen, 48 h (100 = growth as untreated, 0 = no growth, -100 = all killed)). Details: 10 µM unless noted.
Protocol: Growth inhibition of the SK-MEL-2 human tumor cell line is measured as a screen for anti-cancer activity. Cells are grown in 96 well plates and exposed to the test compound for 48 hours. Compounds are tested at a single concentration, which is 10^-5 M for most compounds. The reported endpoint is percent growth (GI% or GIPRCNT), where numbers from 0 - 100% represent growth inhibition, and numbers from -100% - 0 represent cell death. For example, a value of 40 represents 60% growth inhibition. A value of 0 means no net growth occurred over the course of the experiment. A value of -40 indicates 40% of cells at the beginning of the experiment died by the end of the experiment. A value of -100 means all cells are dead at the end of the experiment.
NCI-60 Human Tumor Cell Lines Screen was performed using the standard one-dose NCI protocol, which is described in more detail at https://dtp.cancer.gov/discovery_development/nci-60/default.htm.
Compounds with GIPRCNT values below 10 were considered active. Activity score was based on GIPRCNT using the following formula: […]
Score is 0 for GIPRCNT values of 100 or above, 50 for GIPRCNT values of 0, and 100 for GIPRCNT values of -100.
With `Cc1ccc(NC(=O)/C=C/c2ccc(OCCCOc3ccc4c(C)cc(=O)oc4c3)cc2)cc1` the growth was 58% (inactive). For `C#CCOc1cccc(-c2nc(N)nc(Nc3ccccc3SSc3ccccc3Nc3nc(N)nc(-c4cccc(OCC#C)c4)n3)n2)c1`, the growth was 96.3% (inactive). `CNC(=O)c1cc(N2CCc3cc(NC(=O)Nc4ccc(N5CCOCC5)c(C(F)(F)F)c4)ccc32)ccn1` was tested, and the growth was 45.6% (inactive). `C#CCn1cc(/C=N/Nc2nc(-c3ccc(Br)cc3)cs2)c2ccccc21` was tested, and the growth was 104% (inactive). `O=C1C(N2CCN(c3ccccc3)CC2)=C(Cl)C(=O)c2ncccc21` was tested, and the growth was 97.1% (inactive). For `CC(C)C(/C=C/c1[nH]ncc1-c1cc(Cl)ccc1O)N1CCOCC1` (stereo not given), the growth was 91.3% (inactive). With `O=S(=O)(NCCCNc1nccc(-c2[nH]c(-c3ccccc3)nc2-c2ccc(F)c(O)c2)n1)c1ccc(C(F)(F)F)cc1` the growth was 18.8% (inactive). `CC(Nc1ncnc2ccc(-c3cnc4cnccn34)cc12)c1ccccc1` (stereo not given) was tested, and the growth was 64% (inactive). `Cc1ccc(S(=O)(=O)NCCCNc2nccc(-c3[nH]c(-c4ccccc4)nc3-c3ccc(F)c(O)c3)n2)cc1` was tested, and the growth was 24.8% (inactive). With `CCN(CC)S(=O)(=O)c1ccc(-c2nc(C(Cl)Cl)nc3cc(-c4ccc(F)cc4)nn23)cc1` the growth was 82.3% (inactive). For `COc1ccc(C(C)=C(c2ccc(OCCN3CCCCCC3)cc2)c2ccc(OCCN3CCCCCC3)cc2)cc1`, the growth was -65.2% (active). In the case of `Cn1cc(-c2nnc(N)nc2-c2c[nH]c3ccc(Br)cc23)c2cc(Br)ccc21`, the growth is reported as 110% (inactive). `N#Cc1cnc2ccc(-c3cnc4n[nH]nc4c3)cc2c1N1CCc2cc(F)c(Cl)cc21` was tested, and the growth was -22.6% (active). For `Cc1nc(/N=C(N)/N=C(\N)c2cccc(Br)c2)sc1C`, the growth was 64% (inactive). For `C/C(=C(/C)C1CC1CCNC1CCC(NC(=O)OC(C)(C)C)CC1)c1ccccc1` (stereo not given), the growth was 95.9% (inactive). With `Cn1cc(-c2nc(N)nnc2-c2c[nH]c3ccc(Br)cc23)c2cc(F)ccc21` the growth was 113% (inactive). With `COc1ccc(/C=N/NC(=O)c2c(N)nn(C)c2Nc2ccccc2)cc1` the growth was 7.07% (active). In the case of `O=c1c2ccccc2cc2n1CCN=C2c1ccccc1`, the growth is reported as 99.8% (inactive). `Cc1ccc(-c2cc3nc(C(Cl)Cl)nc(-c4ccc(S(=O)(=O)N(C)C)cc4)n3n2)cc1` was tested, and the growth was 113% (inactive). With `CC1CCN(CC(=O)Nn2c(COc3ccccc3)nc3ccccc3c2=O)CC1` the growth was 87.2% (inactive). With `CCCCCCCCCC(=O)NC(C)(C)C(=O)N1CCC[C@H]1C(=O)N[C@@H](CC(C)C)C(=O)N[C@@](C)(CC)C(=O)N[C@@H](CCC(N)=O)C(=O)N[C@H](CCC(N)=O)C(=O)NC(C)(C)C(=O)NC(C)(C)C(=O)N[C@@H](CCC(N)=O)C(=O)N[C@H](CC(C)C)C(=O)N[C@H](CO)CC(C)C` the growth was -86.8% (active) and -74.3% (active). With `CC1=C(C)C(=O)C(Nc2ccc3c(c2)OCCO3)=C(Br)C1=O` the growth was 114% (inactive). With `CCc1cccc2c3c(sc12)C(c1ccc(F)cc1)C(C#N)=C(/N=C/c1ccc(Cl)cc1)O3` (stereo not given) the growth was -7.31% (active). For `NC1[C@H]2CN(c3cnc(C(=O)Nc4cc(F)cc5cccnc45)cn3)C[C@@H]12` (stereo not given in full), the growth was 92.5% (inactive). With `Clc1cccc(/C=N/Nc2nc(N/N=C/c3cccc(Cl)c3)nc(N3CCCCC3)n2)c1` the growth was 86.1% (inactive). For `CN1CCN(Cc2ccc(NC(=O)c3cncc(C#Cc4cnc5ccc(OCC(F)F)nn45)c3)cc2C(F)(F)F)CC1`, the growth was -86.5% (active). With `Cc1ccc2c(n1)C(=O)C(Cl)=C(Nc1ccc(C(F)(F)F)cc1)C2=O` the growth was 103% (inactive). For `CC(C)(C)OC(=O)NCc1ccc(CNc2c([N+](=O)[O-])cnc3ccccc23)cc1`, the growth was 29.7% (inactive). For `COc1ccc(OC)c(NC(=O)CCCCCCNC(=O)C(O)(O)C(F)(F)F)c1`, the growth was 10.6% (inactive). `CC(=O)OCCCCN1C=C/C(=C\C(=O)n2ccc3ccccc32)c2ccccc21` was tested, and the growth was 113% (inactive). In the case of `CN1CCN(c2ccc(Nc3nc(NCCNS(=O)(=O)c4ccccc4)c4sccc4n3)cc2)CC1`, the growth is reported as 98.6% (inactive). For `O=C(CSc1cc[n+](CCCCO)c2ccccc12)n1ccc2ccccc21`, the growth was 111% (inactive). `COC(=O)N1CCN(CCNCc2ccc(NC(=O)c3ccc(C)c(C#Cc4cnc5cccnn45)c3)cc2C(F)(F)F)CC1` was tested, and the growth was 4.46% (active). With `COc1cc(-c2nc(-c3ccccc3)[nH]c2-c2ccnc(NCCCNS(=O)(=O)c3ccc(C(F)(F)F)cc3)n2)ccc1Cl` the growth was 74.8% (inactive) and 43.8% (inactive). For `CNC(=O)c1cc(-n2ccc3cc(NC(=O)Nc4ccc(N5CCN(C)CC5)c(C(F)(F)F)c4)ccc32)ccn1`, the growth was 87.2% (inactive). With `CN1CCN(Cc2ccc(NC(=O)c3cncc(C#Cc4cnc5ccc(OC6CCOCC6)nn45)c3)cc2C(F)(F)F)CC1` the growth was -90.8% (active). For `CN(C)S(=O)(=O)c1ccc(-c2nc(C(Cl)Cl)nc3cc(-c4ccc(F)cc4)nn23)cc1`, the growth was 9.25% (active). For `CN1CCN(Cc2ccc(NC(=O)c3cncc(C#Cc4cnc(N)nc4)c3)cc2C(F)(F)F)CC1`, the growth was -65.2% (active). With `Nc1cc(C(=O)N/N=C\c2ccc(OC(F)F)c(OC3CCCC3)c2)nn1CC(O)c1ccccc1` (stereo not given) the growth was 101% (inactive). `Cn1cc(-c2cc3ncnc(Nc4ccc(CC(=O)Nc5nc(C(C)(C)C)cs5)cc4)c3s2)cn1` was tested, and the growth was 36.5% (inactive).

— PubChem BioAssay (NCI)
